In the library only some 4.6% were active in any assay of this set; here they are far more common.
TIM10 inh = growth inhibitors of isogenic TIM10 control yeast, primary screen, counter-screen for tim10-1 yeast inhibitor project, luminescence, uHTS; S. cerevisiae TIM10 strain growth, BacTiter-Glo luminescence, 24 h; inhibition, % at 10 µM; 330,000 compounds, 1.4% hits; AID 463195, 2010;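 active means inhibition of 40% or more at the single tested concentration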;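 further: wild-type TIM10 isogenic control strain grown at permissive 25 °C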
NLRP3 yeast inh = NALP3 inflammasome inhibitors in reconstituted yeast, primary screen, luminescence, uHTS. Yeast reconstituted NLRP3/ASC/caspase-1, beta-gal luminescence, 24 h. inhibition, % at 10 µM. 330,000 compounds, 0.39% hits;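 active means inhibition of 50% or more; inactive means inhibition below 50%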;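 further: plate controls were induced DMSO wells for no effect and uninduced yeast grown without galactose for full effect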
SKKanGAS inh = S. pyogenes SKKanGAS growth inhibitors in kanamycin, primary screen, streptokinase expression inhibitor project, SKKanGAS strain, BacTiter-Glo luminescence; AID 1662, 2009; 300,000 compounds, 1.3% hits; 6 h; inhibition, % at 7.5 µM;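 active means mean replicate score, as percent of positive control median, at least 50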;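 further: strain carries kanamycin resistance gene driven by streptokinase promoter and grows in 40 µg/ml kanamycin; loss of luminescence reflects streptokinase promoter inhibition or plain growth inhibition; 0% = median of DMSO wells and 100% = positive control at its reference dose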
tim10-1 inh = growth inhibitors of tim10-1 mutant yeast, primary screen, luminescence, uHTS; inhibition, % at 20 µM; AID 463190, 2010; S. cerevisiae tim10-1 ts strain growth, BacTiter-Glo, 24 h; 330,000 compounds, 2.2% hits;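 active means inhibition of at least 40%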;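 further: mutant grown at 25 °C; 0% = DMSO wells with yeast and 100% = wells holding no yeast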
tim23-1 inh = growth inhibitors of tim23-1 mutant yeast, primary screen, luminescence, uHTS | 330,000 compounds, 1.3% hits | inhibition, % at 20 µM | S. cerevisiae tim23-1 growth, BacTiter-Glo luminescence, 24 h;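 active means growth inhibition of the mutant yeast at or above 50%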;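 further: temperature-sensitive mutant grown at 25 °C; plate controls were DMSO-treated mutant yeast for no effect and medium wells lacking yeast for full effect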
PfHsp90 set2 = growth inhibition of PfHsp90-expressing yeast, primary screen, antimalarial PfHsp90 inhibitor project, S. cerevisiae, BacTiter-Glo luminescence, single point, set 2 | BacTiter-Glo ATP, 48 h; yeast lacking PDR1 and PDR3 efflux regulators | AID 504621, 2011 | inhibition, % at 9.4 µM | 310,000 compounds, 0.32% hits;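 active means every replicate shows inhibition above about 80%, whatever the replicate mean, limit read from the data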;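 further: 0% = DMSO neutral controls and 100% = 20 µM radicicol positive controls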
tim10-1 conf = growth inhibitors of tim10-1 mutant yeast, confirmation, single concentration, luminescence, S. cerevisiae. AID 463213, 2010. inhibition, % at 20 µM. 7,400 compounds, 56% hits. shares compounds with tim10-1 inh. S. cerevisiae tim10-1 ts strain growth, BacTiter-Glo, 24 h;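 active means inhibition of yeast growth at or above a set limit in either of two repeat tests at 20 µM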;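 further: tim10-1 mutant grown at permissive 25 °C to find synthetic lethal compounds; 0% = DMSO yeast wells and 100% = medium wells without yeast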
TIM10 conf = growth inhibitors of wild-type TIM10 yeast, confirmation, counter-screen for tim10-1 synthetic lethality project, single concentration, luminescence, S. cerevisiae. 4,600 compounds, 63% hits. S. cerevisiae tim10 strain growth, BacTiter-Glo luminescence, 24 h. inhibition, % at 10 µM. shares compounds with TIM10 inh;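 active means inhibition of yeast growth at or above a set limit in either of two replicates at 10 µM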;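 further: this counterscreen used the strain with wild-type TIM10; 0% = yeast with DMSO and 100% = medium wells lacking yeast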
tim23-1 conf = tim23-1 mutant yeast growth inhibitors, confirmation, luminescence, single concentration; shares compounds with tim23-1 inh; S. cerevisiae tim23-1 growth, BacTiter-Glo luminescence, 24 h; inhibition, % at 20 µM; 4,400 compounds, 83% hits;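 active means inhibition above about 39% in either of two replicate wells at 20 µM, limit read from the data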;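 further: temperature-sensitive tim23-1 mutant grown at 25 °C; 0% = DMSO wells with yeast and 100% = medium wells without yeast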
Starred values were filed as active, the others as inactive; / = no result given.

SMILES	TIM10 inh	NLRP3 yeast inh	SKKanGAS inh	tim10-1 inh	tim23-1 inh	PfHsp90 set2	TIM10 conf	others
Cn1cccc1/C=C1/C(=O)NC(=S)N(Cc2ccc(F)cc2)C1=O	84.3*	19.1	8.6	-9.7	-4.5	-31.0	85.7*
COC(=O)C1=C(c2ccccc2)C[C@@H]2CC[C@H]1N2C(=O)NC1CCCCC1	8.1	10.9	-1.7	3.5	14.0	1.6	/
CC(C)(C)N(NC(=O)c1ccccc1)C(=O)c1ccccc1	40.2*	3.6	-3.1	-3.2	-10.3	2.6	-2.6
O=C(COC(=O)Cc1ccccc1)NNC(=O)c1ccc([N+](=O)[O-])cc1	2.9	6.8	/	-2.7	5.4	-9.0	/
CCOP(=O)(OCC)/C(C#N)=C/c1ccc(Br)cc1	51.3*	19.1	16.5	44.6*	69.1*	7.4	52.4*	tim10-1 conf=39.5*;tim23-1 conf=55.5*
O=C(c1ccc(Cl)cc1)C1CCCN(Cc2ccc3ncccc3c2)C1 (stereo not drawn)	-21.1	34.7	3.0	-42.4	-69.3	-16.6	/
COc1cc(C=C2C(=O)NC(=O)NC2=O)ccc1O	94.3*	0.1	0.0	4.2	-0.3	-7.1	-4.2
Cc1cccc(CCNCc2cc3cccc(C)c3[nH]c2=O)c1	11.8	41.2	-5.9	7.6	-1.2	-13.6	/
Cc1ccc(-c2cc(-c3ccccc3)cc(-c3ccccc3)[n+]2-c2ccccc2)cc1	41.1*	30.0	-4.0	24.4	21.2	-12.8	34.8*
CC1CCCC(C)N1/N=C/c1c[nH]c2ccc(Br)cc12 (stereo not drawn)	42.0*	5.4	0.0	34.1	11.4	19.5	-38.2
Cc1ccc(Cn2cc(C=O)c(-c3ccc(F)cc3)n2)cc1	20.2	24.2	-3.5	28.6	49.3	-5.4	/
CC(C)C(=O)c1cn(Cc2ccc(C#N)cc2)c2ccccc12	40.8*	-17.1	-0.8	24.7	18.0	15.6	7.9
O=C(NCCCn1ccnc1)C(Cl)(Cl)Cl	6.7	1.8	1.1	10.7	4.1	6.9	/
c1ccc(-c2[nH]c(-c3ccccc3)[n+](CC3CO3)c2-c2ccccc2)cc1 (stereo not drawn)	48.1*	-17.3	-15.1	48.6*	55.1*	-1.7	-11.0	tim10-1 conf=34.3*;tim23-1 conf=49.6*
CCOC(=O)c1cccc(-[n+]2c(-c3ccccc3)cc(-c3ccccc3)cc2-c2ccccc2)c1	18.7	17.0	-7.4	16.6	2.1	4.9	/
O=C(CSC1c2ccccc2-c2ccccc21)N/N=C/c1ccccc1O	47.1*	23.8	4.9	29.5	52.3*	-41.3	58.4*	tim23-1 conf=58.4*
O=C1N[C@H](Cc2ccccc2)C(=O)N2[C@@H]3[C@H](C[C@@H]12)c1ccccc1N3OOSc1ccccc1	41.4*	12.7	-0.7	31.1	24.0	1.1	25.1
O=C(OCC(=O)c1ccc([N+](=O)[O-])cc1)/C(=C/c1ccc(Cl)cc1)NC(=O)c1ccccc1	44.8*	1.8	13.8	34.9	31.0	-8.1	23.1
CN1CCC(c2c[nH]c3ccc(O)cc23)CC1	/	/	/	/	/	-0.7	/
Cc1ccc(-c2nn(Cc3ccccc3)cc2C=O)cc1C	52.1*	22.6	-4.1	31.1	52.6*	-58.5	55.4*	tim23-1 conf=58.4*
COc1cc(C2(C#N)CCN(C)CC2)cc(OC)c1OC	/	/	/	/	/	6.7	/
C/C(O)=C(\C#N)C(=O)Nc1cc(Br)ccc1Br	12.6	14.0	/	15.4	-2.6	-7.6	/

From PubChem BioAssay
